Anesthetic bind – candidate novel general anesthetic via apoferritin binding. P02791. apoferritin/1-aminoanthracene competitive binding, fluorescence. Potency, µM (highest dose often 77.5 µM), without a hit: at the highest dose activity change, negative = displacement, actives largely listed as inhibitors. actives 0.074% (n = 350,000); further: potency means the concentration at half of the fitted maximal effect; on the % scale 0 is the no-effect control and ±100 the full control effect; nearly all actives have a fitted effect of over 20% in size
Target sequence (P02791 2-175 limits assumed): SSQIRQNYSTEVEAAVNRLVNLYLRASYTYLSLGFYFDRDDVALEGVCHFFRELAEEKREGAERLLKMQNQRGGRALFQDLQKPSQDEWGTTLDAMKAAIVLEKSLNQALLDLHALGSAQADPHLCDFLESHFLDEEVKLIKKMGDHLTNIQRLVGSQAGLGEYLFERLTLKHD
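Concentration-response curves derived by four-parameter Hill fitting of normalized fluorescence, where compounds displaced 1-AMA from 10 uM horse apoferritin following a brief 10 min room-temperature incubation; propofol titration acted as positive control.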
A-T KAP1 phos – potential ataxia-telangiectasia treatments restoring KAP-1 phosphorylation; actives 0.19% (n = 320,000); F2112 A-T fibroblasts, KAP-1 phosphorylation AlphaLISA; neocarzinostatin DNA damage 30 min before lysis; Potency, µM (doses to about 57.5 µM), without a hit: top-dose activation, most hits filed as activators; further: potency means the concentration at half of the fitted maximal effect; % of control where 0% means no effect; nearly all actives have a fitted effect of over 45% in size
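hTERT-immortalized A-T patient fibroblasts (F2112), 500 cells/well in OPTI-MEM, 1% FBS, got compounds for 60 min, then NCS for 30 min at 37C. Lysates were then assayed for phospho-KAP-1 by AlphaLISA (anti-pKAP1 donor, anti-KAP1 acceptor beads), 6 hr at 25C.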
TRPV1 PAM – human TRPV1 potentiation; Q8NER1; TRPV1-expressing cells, Fluo-8 calcium influx, capsaicin EC20 potentiation; potentiation, % at 8.33 µM; actives 0.02% (n = 320,000); AID 540277; in the data active means potentiation above about 80%; inconclusive means between about 30% and that limit; further: 0% is about no effect
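Cells expressing TRPV1 were dye-loaded with Fluo-8 and read kinetically: 10 s baseline, 3 min after compound (agonist portion), then 2 min after EC20 capsaicin (allosteric enhancer portion). Calcium-bound dye fluorescence at 480/520 nm.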
TRPV1 agonist – human TRPV1 agonism | actives 0.19% (n = 320,000) | Q8NER1 | TRPV1-expressing cells, Fluo-8 calcium influx, agonist mode | activation, % at 8.33 µM; in the data active means activation above about 80%; inconclusive means between about 30% and that limit; further: 0% is about no effect
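Cells expressing TRPV1 were dye-loaded with Fluo-8 and read kinetically: 10 s baseline, 3 min after compound (agonist portion), then 2 min after EC20 capsaicin (allosteric enhancer portion). Calcium-bound dye fluorescence at 480/520 nm.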
CBFb-RUNX1 inh – CBF-beta/RUNX1 interaction disruption; AlphaScreen CBFb-His/RUNX1-biotin binding, biochemical; Potency, µM (top dose mostly 59.8 µM), for inactives: top-dose activity, negative = inhibition, usual class: inhibitors; 230,000 tested, under 10 active; AID 1477; further: % of control where 0% means no effect
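CBFb-His/RUNX1-biotin, 30 nM each, preincubated 20 min RT; compound 15 min RT; Ni + streptavidin beads 50 ng each, 90 min RT; AlphaScreen read.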
The depositor's hits bear a star; i = inactive; ? = inconclusive; nt = not tested or not shown; [ ] = another dose, or the depositor's remark. Compounds with a hit are over-represented: about 0.39% of the library has one in this group of screens. Unless noted, the call rests on the fitted dose curve; in most records, active means well fitted curve in the direction sought with a large enough effect; inconclusive means small, poorly fitted or top-dose-only effect, or another doubt; inactive means no such curve, though single readings can be large; an effect the other way counts as inactive or inconclusive.

SMILES	Anesthetic bind	A-T KAP1 phos	TRPV1 PAM	TRPV1 agonist	CBFb-RUNX1 inh
COc1ccccc1C1=NC(c2ccccc2)CN1c1ccccc1 (stereo not drawn)	383%	28µM*	-48	3	nt
CCOC(=O)[C@H]1[C@H]2COc3ccc(Br)cc3[C@@H]2N2C(=O)c3cc(Br)ccc3NC(=O)[C@@]12C	nt	8%	25	83*	nt
CCN(CC)S(=O)(=O)c1ccc(C(=O)Nc2ccc(Cc3ccncc3)cc2)cc1	?	-1%	2	81*	0%
O=C(O)CCCC(=O)Nc1nc(-c2ccc(F)cc2)cs1	9%	-2%	7	3	17%
CC(C)CCOc1ccc(N)cc1	9%	nt	nt	nt	-8%
C=Cc1c(C)c2cc3[nH]c(cc4nc(cc5nc(cc1[nH]2)C(C)=C5CCC(=O)O)C(CCC(=O)O)=C4C)c(C)c3C=C	nt	32µM*	-15	0	?
CCCCCCSc1ccc(-c2nc3ccccn3c2NCCCC)cc1	nt	40µM*	21	?	nt
C[C@H]1Cc2c(COc3ccccc3)nc3c(c2CO1)CN(C(=O)C1CCCCC1)CC3	nt	nt	nt	nt	1%[13.1 µM]
O=C1OCCN1C(=O)[C@H]1[C@H](c2ccc(F)cc2)C(c2cccc(Cl)c2)=NN1c1ccccc1	563%	30%	nt	nt	?
O=C(Nc1ccc(Cl)cn1)c1cc2c(s1)-c1ccccc1OC2	0%	16µM*	nt	nt	7%
CN1CCN(Cc2c(O)ccc3cc(-c4ccccc4)c(=O)oc23)CC1	i	nt	nt	nt	nt
Cc1ccc(C(=O)Nc2ccc3cn[nH]c3c2)cc1S(=O)(=O)N1CCOCC1	-10%	-1%	11	92*	-3%
N#Cc1nc(COc2ccccc2F)oc1NCc1ccc(F)cc1	?	32µM*	nt	nt	-13%
C=C(C)C(=O)OCCOCC	11%	nt	nt	nt	19%
CO[C@@H](CCOCc1ccccc1)C[C@H]1O[C@H](C(=O)OC(C)C)C=C[C@@H]1C	nt	nt	nt	nt	5%
C[C@H](CCC(=O)NCC(=O)O)C1CC[C@H]2[C@H]3C(C[C@H](O)[C@]12C)[C@@]1(C)CC[C@@H](O)C[C@H]1C[C@H]3O (stereo partly drawn)	-2%	nt	nt	nt	14%
COc1ccccc1C(=O)c1c(C)c(CCC#N)n2ccccc12	-9%	-3%	1	2	nt
CC(C)(CCCCCCCCCCC(C)(C)CC(=O)O)CC(=O)O	-1%	nt	nt	nt	-1%
CC(C)C[C@H](N)c1nnc(SCc2ccc(Cl)cc2)o1	-5%	40µM*	16	-4	7%
O=C1C=C(Nc2ccccc2)c2ccccc2C1=O	-13%	35µM*	-1	3	-2%
CCc1ccc2oc(C(=O)Nc3cccnc3)c(C)c2c1	0%	-2%	-9	89*	nt
Cc1cc([N+](=O)[O-])ccc1NCc1ccccc1	11µM*	2%	-5	14	2%
c1ccc(CCNc2nc3ccccc3s2)cc1	13µM*	nt	10	?	3%
CC(C)(C)OC(=O)NS(=O)(=O)Nc1ccccc1Br	?	nt	nt	nt	8%
O=C(CN1CCCCC1)Nc1nc(-c2ccc(F)c(F)c2)cs1	-6%	9%	-3	-1	nt
CCCOC(=O)NCCCN(C)C	-8%	nt	nt	nt	7%
COC(=O)C1=C(C(=O)OC)[C@@H]2N(Cc3ccccc3)c3ccccc3[C@@]23C[C@@H](C(=O)OC)N(S(=O)(=O)c2ccc(C)cc2)C3=N1	nt	nt	nt	nt	-20%[13.1 µM]
Nc1c(C(=O)c2ccccc2)sc2nsc(SCCN3CCOCC3)c12	0%	-4%	-5	106*	-6%
CN(C)c1cc(Nc2ccc(O)cc2)c([N+](=O)[O-])c2nonc12	13%	7.1µM*	-6	-4	0%
CN(C)c1ccc(N=Cc2nc(-c3ccccc3)oc2OC(=O)c2cccc(Cl)c2)cc1	0%	-1%	-11	80*	2%

Source: PubChem BioAssay (National Center for Advancing Translational Sciences (NCATS))
